PubChem BioAssay (NCATS)
Inconclusive results are not listed. A call without a number means that no potency is given here. Unmarked numbers belong to inactive results. Activity calls are given as the source filed them. The call rests on the fitted dose curve; in most records, active means well fitted curve in the direction sought with a large enough effect; inconclusive means small, poorly fitted or top-dose-only effect, or another doubt; inactive means no such curve, though single readings can be large; an effect the other way counts as inactive or inconclusive.

How the values were obtained:
[1] = qHTS of pediatric cancer cell lines to identify multiple opportunities for drug repurposing: Primary screen for OHS-50 cells (AID 1347103); further: nearly all actives have a fitted effect of over 40% in size; further: potency means the concentration at half of the fitted maximal effect
In short: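 Cells (500-1,000/well) rested 5 h, then received compounds for 48 h; metabolically active cells were measured by CellTiter-Glo luminescence. Final concentrations spanned up to 46 µM (MIPE, 11-point) or 0.59 nM-46 µM (NPC, 8-point) in primary screens, 11-point in follow-ups.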

[2] = qHTS of pediatric cancer cell lines to identify multiple opportunities for drug repurposing: Primary screen for RD cells (AID 1347104); further: nearly all actives have a fitted effect of over 55% in size; further: potency means the concentration at half of the fitted maximal effect
In short: (§1)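 Quantitative HTS format: each compound titrated (MIPE 11 points from 0.78 nM, NPC 8 points from 0.59 nM) onto cells plated 5 hours earlier. After 48 h at 37 degrees C, CellTiter-Glo luminescence was recorded.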

[3] = qHTS of pediatric cancer cell lines to identify multiple opportunities for drug repurposing: Primary screen for MG 63 (6-TG R) cells (AID 1347105); further: nearly all actives have a fitted effect of over 50% in size; further: potency means the concentration at half of the fitted maximal effect
In short: as §1

[4] = qHTS of pediatric cancer cell lines to identify multiple opportunities for drug repurposing: Primary screen for control Hh wild type fibroblast cells (AID 1347106);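 further: series mostly up to about 46 µM; a drop in luminescence marks cytotoxicity and a rise apparent proliferation; nearly all actives have a fitted effect of over 55% in size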
In short: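 Viability after 48 h compound treatment at 37C, 500-1,000 cells/well, read as ATP luminescence with CellTiter-Glo. Primary screens used 11-point (MIPE, 0.78 nM-46 µM) or 8-point (NPC, 0.59 nM-46 µM) final concentrations; follow-up screens used 11-point dilutions.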

[5] = qHTS of pediatric cancer cell lines to identify multiple opportunities for drug repurposing: Primary screen for Rh30 cells (AID 1347107); further: series mostly up to about 46 µM; nearly all actives have a fitted effect of over 75% in size
In short: (§2)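 Cells (500-1,000/well) in growth media were settled 5 h at 37 degrees C, then given compounds for 48 h. Viability was read as CellTiter-Glo luminescence. Primary runs used MIPE at 11 points (0.78 nM-46 µM) and NPC at 8 points (0.59 nM-46 µM); follow-ups used 11 points.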

[6] = qHTS of pediatric cancer cell lines to identify multiple opportunities for drug repurposing: Primary screen for Rh41 cells (AID 1347108); further: nearly all actives have a fitted effect of over 70% in size; further: potency means the concentration at half of the fitted maximal effect;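 on activity change, negative = cytotoxic: series mostly up to about 46 µM; luminescence drop marks cytotoxic hits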
In short: as §1

[7] = qHTS of pediatric cancer cell lines to identify multiple opportunities for drug repurposing: Confirmatory screen for A673 cells (AID 1347110);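 further: cells exposed to compound for 48 h before the viability read; nearly all actives have a fitted effect of over 65% in size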
In short: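 Viability was read as ATP luminescence (CellTiter-Glo) after 48 h of compound exposure at 37 C in A673 cells seeded at 500-1,000/well. Titrations reached 46 uM final, with 11 points in the confirmatory screen. Concentration-response curves were fitted directly.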

[8] = qHTS of pediatric cancer cell lines to identify multiple opportunities for drug repurposing: Confirmatory screen for SK-N-MC cells (AID 1347111);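 further: potency means the concentration at half of the fitted maximal effect; cells exposed to compound for 48 h before the readout; nearly all actives have a fitted effect of over 70% in size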
In short: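 Metabolically active cells were quantified by ATP-dependent luminescence (CellTiter-Glo, 15 min at room temperature) following 48 h treatment. Cells had been plated at 500-1,000 per well and settled for 5 h beforehand.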

[9] = qHTS of pediatric cancer cell lines to identify multiple opportunities for drug repurposing: Confirmatory screen for DAOY cells (AID 1347114); further: nearly all actives have a fitted effect of over 65% in size
In short: (§3)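 Viability measured as metabolically active cells via CellTiter-Glo luminescence following 48 hours of compound exposure, 11-point dilutions in confirmatory testing. 500-1,000 cells/well plated 5 hours before dosing; controls were DMSO and 2.3 µM bortezomib.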

[10] = qHTS of pediatric cancer cell lines to identify multiple opportunities for drug repurposing: Confirmatory screen for NB-EBc1 cells (AID 1347115);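 further: potency means the concentration at half of the fitted maximal effect; cells exposed to compound for 48 h before the viability read; nearly all actives have a fitted effect of over 45% in size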
In short: as §2

[11] = qHTS of pediatric cancer cell lines to identify multiple opportunities for drug repurposing: Confirmatory screen for SJ-GBM2 cells (AID 1347116); further: potency means the concentration at half of the fitted maximal effect; nearly all actives have a fitted effect of over 60% in size
In short: as §3

[12] = qHTS of pediatric cancer cell lines to identify multiple opportunities for drug repurposing: Confirmatory screen for BT-37 cells (AID 1347117); further: potency means the concentration at half of the fitted maximal effect; nearly all actives have a fitted effect of over 55% in size
In short: as §2

[13] = qHTS of pediatric cancer cell lines to identify multiple opportunities for drug repurposing: Confirmatory screen for TC32 cells (AID 1347118);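 further: potency means the concentration at half of the fitted maximal effect; cells exposed to compound for 48 h before the read; nearly all actives have a fitted effect of over 65% in size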
In short: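 qHTS, TC32, 48 h drug treatment, CellTiter-Glo luminescence as a proxy for metabolically active cells; primary top concentration 46 µM (MIPE 11-pt, NPC 8-pt); confirmatory 11-pt.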

[14] = qHTS of pediatric cancer cell lines to identify multiple opportunities for drug repurposing: Confirmatory screen for MG 63 (6-TG R) cells (AID 1347119); further: potency means the concentration at half of the fitted maximal effect; nearly all actives have a fitted effect of over 55% in size
In short: as §2

[15] = qHTS of pediatric cancer cell lines to identify multiple opportunities for drug repurposing: Confirmatory screen for control Hh wild type fibroblast cells (AID 1347121); further: nearly all actives have a fitted effect of over 70% in size
In short: as §2

[16] = qHTS of pediatric cancer cell lines to identify multiple opportunities for drug repurposing: Confirmatory screen for U-2 OS cells (AID 1347122); conditions: outcome: dose series up to 45.9 µM; further: nearly all actives have a fitted effect of over 65% in size
In short: as §2

[17] = qHTS of pediatric cancer cell lines to identify multiple opportunities for drug repurposing: Confirmatory screen for Rh41 cells (AID 1347123); further: nearly all actives have a fitted effect of over 60% in size
In short: as §2

Structure (SMILES): O=c1[nH]cnc2c1ncn2[C@@H]1O[C@H](CO)[C@@H](O)[C@H]1O
- Potency [1]: inactive
- Potency [2]: inactive
- Potency [3]: inactive
- outcome [4]: inactive
- outcome [5]: inactive
- Potency [6]: inactive

Structure (SMILES): CC(C)C(=O)c1c(C(C)C)nn2ccccc12
- Potency [1]: inactive
- Potency [2]: inactive
- Potency [3]: inactive
- outcome [4]: inactive
- outcome [5]: inactive
- Potency [6]: inactive

Structure (SMILES): CCOC(=O)[C@H](CCc1ccccc1)N[C@@H](C)C(=O)N1C(=O)N(C)C[C@H]1C(=O)O
- Potency [1]: inactive
- Potency [2]: inactive
- Potency [3]: inactive
- outcome [4]: inactive
- outcome [5]: inactive
- Potency [6]: inactive

Structure (SMILES): CC1(C)S[C@@H]2[C@H](NC(=O)Cc3ccccc3)C(=O)N2[C@H]1C(=O)O (tested in a mixture with another compound)
- Potency [1]: inactive
- Potency [2]: inactive
- Potency [3]: inactive
- outcome [4]: inactive
- outcome [5]: inactive
- Potency [6]: inactive

Structure (SMILES): Cn1cc[nH]c1=S
- Potency [1]: inactive
- Potency [2]: inactive
- Potency [3]: inactive
- outcome [4]: inactive
- outcome [5]: inactive
- Potency [6]: inactive

Structure (SMILES): C=Cc1c(C)c2cc3[nH]c(cc4nc(cc5nc(cc1[nH]2)C(C)=C5CCC(=O)O)C(CCC(=O)O)=C4C)c(C)c3C=C
- Potency [1]: inactive
- Potency [2]: inactive
- Potency [3]: inactive
- outcome [4]: inactive
- outcome [5]: inactive
- Potency [6]: inactive

Structure (SMILES): CCCCC(CC)COC(=O)c1ccccc1O (stereo not given)
- Potency [1]: inactive
- Potency [2]: inactive
- Potency [3]: inactive
- outcome [4]: inactive
- outcome [5]: inactive
- Potency [6]: inactive

Structure (SMILES): Nc1ccc(S(=O)(=O)Nc2ccc(Cl)nn2)cc1
- Potency [1]: inactive
- Potency [2]: inactive
- Potency [3]: inactive
- outcome [4]: inactive
- outcome [5]: inactive
- Potency [6]: inactive

Structure (SMILES): C[C@@H]1CC[C@@]2(OC1)O[C@H]1C[C@H]3[C@@H]4CC[C@H]5C[C@@H](O)CC[C@]5(C)[C@H]4CC(=O)[C@]3(C)[C@H]1[C@@H]2C
- activity change, negative = cytotoxic [1]: 9.93% [at 6.18 µM]
- activity change, negative = cytotoxic [2]: 12.6% [at 4.84 µM]
- activity change, negative = cytotoxic [3]: -5.19% [at 4.84 µM]
- activity change, negative = cytotoxic [4]: 6.44% [at 4.84 µM]
- activity change, negative = cytotoxic [5]: 18.9% [at 4.84 µM]
- activity change, negative = cytotoxic [6]: 21.2% [at 4.84 µM]

Structure (SMILES): COC(=O)[C@H]1[C@H]2C[C@@H]3c4[nH]c5cc(OC)ccc5c4CCN3C[C@H]2C[C@@H](OC(=O)COc2ccc(OC)cc2)[C@@H]1OC
- Potency [1]: inactive
- Potency [2]: inactive
- Potency [3]: inactive
- outcome [4]: inactive
- outcome [5]: inactive
- Potency [6]: inactive

Structure (SMILES): CCCc1c(OCCCCc2nn[nH]n2)ccc(C(C)=O)c1O
- Potency [1]: inactive
- Potency [2]: inactive
- Potency [3]: inactive
- outcome [4]: inactive
- outcome [5]: inactive
- Potency [6]: inactive

Structure (SMILES): CC1(C)OC(=O)NC1=O
- Potency [1]: inactive
- Potency [2]: inactive
- Potency [3]: inactive
- outcome [4]: inactive
- outcome [5]: inactive
- Potency [6]: inactive

Structure (SMILES): CC(COc1ccccc1)NC(C)C(O)c1ccc(O)cc1 (stereo not given)
- Potency [1]: inactive
- Potency [2]: inactive
- Potency [3]: inactive
- outcome [4]: inactive
- outcome [5]: inactive
- Potency [6]: inactive

Structure (SMILES): Oc1cccc(O)c1
- Potency [1]: inactive
- Potency [2]: inactive
- Potency [3]: inactive
- outcome [4]: inactive
- outcome [5]: inactive
- Potency [6]: inactive

Structure (SMILES): Cc1c(Cl)cccc1Nc1ccccc1C(=O)O
- Potency [1]: inactive
- Potency [2]: inactive
- Potency [3]: inactive
- outcome [4]: inactive
- outcome [5]: inactive
- Potency [6]: inactive

Structure (SMILES): CCOc1nc2cccc(C(=O)O)c2n1Cc1ccc(-c2ccccc2-c2nn[nH]n2)cc1
- Potency [1]: inactive
- Potency [2]: inactive
- Potency [3]: inactive
- outcome [4]: inactive
- outcome [5]: inactive
- Potency [6]: inactive

Structure (SMILES): NS(=O)(=O)c1cc2c(cc1C(F)(F)F)NC(Cc1ccccc1)NS2(=O)=O (stereo not given)
- Potency [1]: inactive
- Potency [2]: inactive
- Potency [3]: inactive
- outcome [4]: inactive
- outcome [5]: inactive
- Potency [6]: inactive

Structure (SMILES): CCN(CC)CCCC(C)Nc1c2ccc(Cl)cc2nc2ccc(OC)cc12 (stereo not given)
- Potency [1]: 17.4 µM (active)
- Potency [2]: 23.7 µM (active)
- outcome [4]: inactive

Structure (SMILES): O=C(O)CN1C(=O)c2cccc3cccc(c23)C1=O
- Potency [1]: 0.001 µM (active)
- Potency [2]: inactive
- Potency [3]: inactive
- outcome [4]: inactive
- outcome [5]: inactive
- Potency [6]: inactive
- Potency [7]: inactive
- Potency [8]: 2.93 µM (active)
- outcome [9]: inactive
- Potency [10]: 26.1 µM (active)
- Potency [11]: 16.5 µM (active)
- Potency [12]: 18.5 µM (active)
- Potency [13]: 3.29 µM (active)
- Potency [14]: 20.8 µM (active)
- outcome [15]: inactive
- outcome [16]: inactive
- outcome [17]: inactive

Structure (SMILES): N[C@H]1C(O)O[C@H](CO)[C@@H](O)[C@@H]1O (stereo not given in full)
- Potency [1]: inactive
- Potency [2]: inactive
- Potency [3]: inactive
- outcome [5]: inactive
- Potency [6]: inactive

Structure (SMILES): CCCCN(CCCC)CCCOC(=O)c1ccc(N)cc1
- Potency [1]: inactive
- Potency [2]: inactive
- Potency [3]: inactive
- outcome [5]: inactive
- Potency [6]: inactive

Structure (SMILES): O=c1cc[nH]c(=O)[nH]1
- Potency [1]: inactive
- Potency [2]: inactive
- outcome [4]: inactive
- outcome [5]: inactive

Structure (SMILES): CCN(CC)CCNC(=O)c1c(C)[nH]c(/C=C2\C(=O)Nc3ccc(F)cc32)c1C
- Potency [1]: 1.23 µM (active)
- Potency [2]: 15 µM (active)
- Potency [3]: 21.1 µM (active)
- Potency [6]: 21.1 µM (active)

Structure (SMILES): Cc1ncc(COP(=O)(O)O)c(C=O)c1O
- Potency [1]: inactive
- Potency [2]: inactive
- Potency [3]: inactive
- outcome [5]: inactive

Structure (SMILES): Nc1ccc(S(=O)(=O)NC(=O)c2ccccc2)cc1
- Potency [1]: inactive
- Potency [2]: inactive
- Potency [3]: inactive
- outcome [4]: inactive
- outcome [5]: inactive
- Potency [6]: inactive

Structure (SMILES): CC(C)(C)C(=O)C(Oc1ccc(Cl)cc1)n1ccnc1 (stereo not given)
- Potency [1]: inactive
- Potency [2]: inactive
- Potency [3]: inactive
- outcome [5]: inactive

Structure (SMILES): Cc1cccc(Nc2cc(Cl)nc(SCC(=O)O)n2)c1C
- Potency [1]: inactive
- Potency [2]: inactive
- Potency [3]: inactive
- outcome [4]: inactive
- outcome [5]: inactive
- Potency [6]: inactive

Structure (SMILES): CC(=O)Nc1ccc(/C=N/NC(N)=S)cc1
- Potency [1]: inactive
- Potency [2]: inactive
- Potency [3]: inactive
- outcome [5]: inactive
- Potency [6]: inactive

Structure (SMILES): O=C(O)CC(O)C(=O)O (stereo not given)
- Potency [1]: inactive
- Potency [2]: inactive
- Potency [3]: inactive
- outcome [5]: inactive
- Potency [6]: inactive
